Laboratory results as given in PubChem BioAssay (NCI).
This is part of a sample that, as a whole, favours compounds with a hit. Of some 83,000 tested, about 20% had one in any assay.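 Negative percent growth values reflect cell death: -40 means 40% of the cells present at the start died, and -100 means all died.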 Activity calls are given as the source filed them. The calls were made as follows: active = growth percent below 10; inactive = the rest.

Columns and labels:
Test in all cases: NCI-60 one-dose screen, 48 h (100 = growth as untreated, 0 = no growth, -100 = all killed)
HCT-15 colon = details: 10 µM unless noted
HT29 colon = details: 10 µM unless noted
SNB-75 CNS = details: 10 µM unless noted
SNB-19 CNS = details: 10 µM unless noted
U251 CNS = details: 10 µM unless noted
PC-3 prostate = details: 10 µM unless noted
SK-MEL-5 melanoma = details: 10 µM unless noted
UACC-62 melanoma = details: 10 µM unless noted
LOX IMVI melanoma = details: 10 µM
SK-MEL-28 melanoma = details: 10 µM unless noted

Measured: growth

COC(=O)Cc1cc(COC(C)=O)ccc1C
inactive: HCT-15 colon 106% | HT29 colon 96.6% | SNB-75 CNS 97.8% | SNB-19 CNS 113% | U251 CNS 109% | PC-3 prostate 92.6% | SK-MEL-5 melanoma 110% | UACC-62 melanoma 104% | LOX IMVI melanoma 108% | SK-MEL-28 melanoma 113%

C=CCC(O)C=C (stereo not given)
inactive: HCT-15 colon 101% | HT29 colon 110% | SNB-75 CNS 99.3% | SNB-19 CNS 101% | U251 CNS 102% | PC-3 prostate 101% | SK-MEL-5 melanoma 102% | UACC-62 melanoma 104% | LOX IMVI melanoma 97.3% | SK-MEL-28 melanoma 105%

Cn1c(=O)c2nc3c(=O)n(C)c(=O)n(C)c3nc2n(C)c1=O
inactive: HCT-15 colon 109% | HT29 colon 109% | SNB-75 CNS 92.4% | SNB-19 CNS 92.3% | U251 CNS 103% | PC-3 prostate 97.4% | SK-MEL-5 melanoma 106% | UACC-62 melanoma 94.4% | LOX IMVI melanoma 105% | SK-MEL-28 melanoma 122%

CC(=O)NNC(=S)N/C=C/c1c(C)ccc([N+](=O)[O-])c1[N+](=O)[O-]
inactive: HCT-15 colon 96.5% | HT29 colon 105% | SNB-75 CNS 88.5% | SNB-19 CNS 113% | U251 CNS 112% | PC-3 prostate 97.2% | SK-MEL-5 melanoma 105% | UACC-62 melanoma 98.5% | LOX IMVI melanoma 96% | SK-MEL-28 melanoma 101%

CCCCCC/C=C\CCCCCCCCCc1cc(O)cc(OC)c1O
inactive: SNB-19 CNS 24% | U251 CNS 10.2% | SK-MEL-28 melanoma 24%
active: HCT-15 colon 3.68% | HT29 colon 8.67% | SNB-75 CNS 6.11% | PC-3 prostate 1.77% | SK-MEL-5 melanoma -29% | UACC-62 melanoma 6.32% | LOX IMVI melanoma -86.3%

O=C1NC(=O)C(c2ccccc2)O1 (stereo not given)
inactive: HCT-15 colon 107% | HT29 colon 105% | SNB-75 CNS 93.2% | SNB-19 CNS 109% | U251 CNS 101% | PC-3 prostate 102% | SK-MEL-5 melanoma 104% | UACC-62 melanoma 105% | LOX IMVI melanoma 97.4% | SK-MEL-28 melanoma 109%

O=C1CSc2ccccc2N1
inactive: HCT-15 colon 118% | HT29 colon 100% | SNB-75 CNS 76.2% | SNB-19 CNS 96.3% | U251 CNS 96.7% | PC-3 prostate 93.1% | SK-MEL-5 melanoma 109% | UACC-62 melanoma 106% | LOX IMVI melanoma 88% | SK-MEL-28 melanoma 105%

C=C1CC2(OC1=O)C(=O)N(C)c1ccc(I)cc12 (stereo not given)
active: HCT-15 colon -53.7% | HT29 colon -74.7% | U251 CNS 2.89% | PC-3 prostate -76.6% | SK-MEL-5 melanoma -92% | UACC-62 melanoma -61.2% | LOX IMVI melanoma -65.4% | SK-MEL-28 melanoma -93.6%
inactive: SNB-75 CNS 38.4% | SNB-19 CNS 64%

Cn1c(=O)c2[nH]c(CCCCC(=O)O)nc2n(C)c1=O
inactive: HCT-15 colon 107% | HT29 colon 110% | SNB-75 CNS 95.3% | SNB-19 CNS 114% | U251 CNS 106% | PC-3 prostate 92.4% | SK-MEL-5 melanoma 108% | UACC-62 melanoma 102% | LOX IMVI melanoma 99.4% | SK-MEL-28 melanoma 118%

CCN(C(=O)Nc1ccccc1Cl)c1ccccc1
inactive: HCT-15 colon 94.1% | HT29 colon 101% | SNB-75 CNS 117% | SNB-19 CNS 103% | U251 CNS 96.8% | PC-3 prostate 94.6% | SK-MEL-5 melanoma 101% | UACC-62 melanoma 104% | LOX IMVI melanoma 96.5% | SK-MEL-28 melanoma 113%

C=C1C(=O)C2CCN1CC2
inactive: HCT-15 colon 105% | HT29 colon 89.8% | SNB-75 CNS 89.2% | SNB-19 CNS 105% | U251 CNS 100% | PC-3 prostate 101% | SK-MEL-5 melanoma 104% | UACC-62 melanoma 97.3% | LOX IMVI melanoma 98.9% | SK-MEL-28 melanoma 95.6%

C/C(=N\N=C(/C)c1cccc([N+](=O)[O-])c1)c1cccc([N+](=O)[O-])c1
inactive: HCT-15 colon 100% | HT29 colon 87.9% | SNB-75 CNS 83.8% | SNB-19 CNS 80.7% | U251 CNS 91.1% | PC-3 prostate 86.7% | SK-MEL-5 melanoma 94.3% | UACC-62 melanoma 93.2% | LOX IMVI melanoma 91.6% | SK-MEL-28 melanoma 101%

CC(C)N(C(=O)c1ccccc1)C(C)C
inactive: HCT-15 colon 104% | HT29 colon 107% | SNB-75 CNS 100% | SNB-19 CNS 113% | U251 CNS 95.9% | PC-3 prostate 98.9% | SK-MEL-5 melanoma 97.7% | UACC-62 melanoma 108% | LOX IMVI melanoma 104% | SK-MEL-28 melanoma 105%

CC(=O)OCC1OC(n2cnc3c(=S)nc(N)[nH]c32)C(OC(C)=O)C1OC(C)=O (stereo not given)
inactive: HCT-15 colon 79.3% | HT29 colon 74.6% | SNB-75 CNS 56% | SNB-19 CNS 99.9% | U251 CNS 93.1% | PC-3 prostate 104% | SK-MEL-5 melanoma 99.4% | UACC-62 melanoma 65.2% | LOX IMVI melanoma 19.7% | SK-MEL-28 melanoma 114%

Clc1ccc(C(SCc2ccccc2)SCc2ccccc2)cc1
inactive: HCT-15 colon 97.8% | HT29 colon 90.9% | SNB-75 CNS 91.3% | SNB-19 CNS 105% | U251 CNS 88.7% | PC-3 prostate 85.9% | SK-MEL-5 melanoma 98.8% | UACC-62 melanoma 82.1% | LOX IMVI melanoma 94.3% | SK-MEL-28 melanoma 96.3%
